KCNQ2 enhance = potentiators of rat KCNQ2 potassium channel; Potassium voltage-gated channel subfamily KQT member 2 (Rattus norvegicus), O88943; CHO-K1 KCNQ2, FluxOR thallium flux fluorescence; active compounds read high; B-score at 10 µM; 310,000 tested, 0.54% active;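 active means fluorescence ratio B-score at least 3 SD of library B-scores, with initial fluorescence B-score within 3 of them, cut at about 5.3 in these data; same plate scores as AID 2156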;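 further: B-score of peak minus minimum over baseline fluorescence ratio after K+ and Tl+ stimulus; positive B-score means potentiation of KCNQ2 with more thallium influx and brighter signal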
Target sequence (O88943 whole entry, looked up): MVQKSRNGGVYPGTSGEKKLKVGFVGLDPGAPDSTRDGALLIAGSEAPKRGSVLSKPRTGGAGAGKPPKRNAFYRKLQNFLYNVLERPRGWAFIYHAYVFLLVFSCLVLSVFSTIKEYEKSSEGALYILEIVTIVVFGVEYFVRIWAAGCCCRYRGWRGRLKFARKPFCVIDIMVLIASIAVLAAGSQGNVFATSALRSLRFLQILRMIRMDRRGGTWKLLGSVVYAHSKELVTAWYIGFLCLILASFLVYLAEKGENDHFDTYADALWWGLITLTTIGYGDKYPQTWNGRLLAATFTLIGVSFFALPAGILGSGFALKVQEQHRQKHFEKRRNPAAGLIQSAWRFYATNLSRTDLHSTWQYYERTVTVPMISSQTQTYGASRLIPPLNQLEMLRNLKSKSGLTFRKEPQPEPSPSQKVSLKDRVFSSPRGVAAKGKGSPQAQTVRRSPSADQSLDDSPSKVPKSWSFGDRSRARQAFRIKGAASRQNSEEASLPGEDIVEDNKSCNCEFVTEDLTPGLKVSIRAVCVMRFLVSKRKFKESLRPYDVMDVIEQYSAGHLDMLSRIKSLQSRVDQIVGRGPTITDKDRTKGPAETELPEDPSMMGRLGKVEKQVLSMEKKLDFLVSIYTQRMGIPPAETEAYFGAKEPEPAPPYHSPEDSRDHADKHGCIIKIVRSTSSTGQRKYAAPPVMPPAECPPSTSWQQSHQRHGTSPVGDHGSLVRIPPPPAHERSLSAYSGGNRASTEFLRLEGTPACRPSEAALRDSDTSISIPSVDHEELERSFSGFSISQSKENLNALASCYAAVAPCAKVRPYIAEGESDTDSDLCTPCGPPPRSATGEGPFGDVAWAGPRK
KCNQ2 block = rat KCNQ2 potassium channel inhibitors, primary screen, cell-based, CHO-K1, FluxOR thallium flux, B-score. B-score at 10 µM. 20 min; active compounds read low. Potassium voltage-gated channel subfamily KQT member 2 (Rattus norvegicus), O88943. 310,000 tested, 1.1% active;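 active means fluorescence ratio B-score at most minus 3 library SDs, with starting brightness B-score within 2 library SDs, cut at about -5.5 in these data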
A number is an active result; – = inactive; · = not tested or not shown. This is a sample that favours compounds with a hit; in the whole collection about 1.6% have one here.

SMILES	KCNQ2 enhance	KCNQ2 block
CCc1ccc2c(c1)c(N=NC1=NC(=O)CS1)c(O)n2C	5.8	–
CCN(CC)CCCNC(=O)CSc1nc(C)cc(C)n1	·	–
CSCCC(NC(=O)c1ccccc1Br)C(=O)NCC(c1ccco1)N1CCCCC1 (stereo not drawn)	–	–
Cc1nn(C(C)C(=O)NCCCN(Cc2ccccc2)C(C)C)c(=O)c2c1sc1ccccc12 (stereo not drawn)	–	–
COc1ccc(C)cc1NC(=O)C(Sc1nnc(Nc2ccccc2F)s1)c1ccccc1 (stereo not drawn)	–	-6.3
COc1ccc2nc(N3CCCCC3)c(/C=C3\SC(=S)NC3=O)cc2c1	11	–
COc1cc(NC(=O)c2ccnnc2)cc(C(=O)Nc2cccc(C(F)(F)F)c2)c1	–	-5.8
Cc1ccc(NC(=O)c2cc(-c3ccccc3)nn2-c2ccccc2)cc1	–	-5.7
Cc1nnsc1S(=O)c1ccc(F)cc1 (stereo not drawn)	–	–
CCOC(=O)C1=C(CNCc2ccccc2Cl)NC(=O)NC1c1cccc([N+](=O)[O-])c1 (stereo not drawn)	–	-6.3
O=C(OC[C@@H]1CCCN2CCCC[C@H]12)c1cc2ccccc2oc1=O	–	–
NS(=O)(=O)c1ccc(NCc2ccccc2OCc2ccccc2F)cc1	–	–
O=C(COc1ccc(C(=S)N2CCCC2)cc1)Nc1ccccc1C(F)(F)F	–	–
COc1ccccc1OCC(=O)NC1CCCc2ccccc21 (stereo not drawn)	·	–
COc1ccccc1CNC(=O)C1CCCN1S(=O)(=O)c1cccc2cccnc12 (stereo not drawn)	–	–
Cc1cc(NS(=O)(=O)c2ccc(Nc3nc(-c4sc(NC(=O)c5ccccc5)nc4C)cs3)cc2)no1	–	-13
CCOC(=O)c1cccc(NC(=O)CSc2nnc(COc3ccccc3)n2CC)c1	·	–
Cc1ccc(S(=O)(=O)NCc2cn3ccccc3n2)c(C)c1	·	–
O=C(NC1CC(=O)N(c2ccc(Cl)cc2)C1)N1CCN(C(=O)c2ccco2)CC1 (stereo not drawn)	–	–
CCC(CC)NC(=O)c1oc2ccccc2c1COc1ccccc1	·	–
COC1(OC)C(/C=C/c2ccc(C)cc2)C(C#N)(C#N)C1(OC)OC (stereo not drawn)	–	-7.5
Cc1onc(-c2ccccc2)c1C(=O)Nc1ccc(Br)cc1Cl	·	–
O=C1CC(c2cccc(Cl)c2)CC(O)=C1C=NC1CCCC1 (stereo not drawn)	–	-6.8
CC1CCC(C(C)C)C(OC(=O)COC(=O)c2ccc(N)cc2)C1 (stereo not drawn)	·	–
O=C(CNC(=O)c1nc[nH]c1C(=O)N1CCNCC1)OCc1ccccc1	–	–
SMILES	KCNQ2 enhance	KCNQ2 block
CCN1CCN(C(=O)CCc2nnc(CCc3ccc(OC)cc3)o2)[C@@H](C)C1=O	·	–
FC(F)(F)c1ccc(-c2csc(-c3ccno3)n2)cc1	·	–
COc1ccc(-n2c(C)cc(/C=C3\SC(=S)NC3=O)c2C)cc1	·	–
Cc1cccc(NC(=O)CNC(=O)COc2cc(F)ccc2[N+](=O)[O-])c1C	–	–
CC(=O)Nc1ccc(S(=O)(=O)N(C)CC(=O)OCC(=O)N(C)C2CCS(=O)(=O)C2)cc1 (stereo not drawn)	·	–
O=C1CCc2cc(S(=O)(=O)N3CCCC3C(=O)NC3CCCCCCC3)ccc2N1 (stereo not drawn)	–	–
COc1ccc(Cl)cc1S(=O)(=O)N1CCCC1	·	–
CC1CCN(C(=O)CSc2nc(=O)n3ccccc3n2)CC1	–	–
Cc1ccc(C)c(-n2nnnc2SCC(=O)NNC(=O)c2ccco2)c1	·	–
Fc1cccc2sc(Nc3nc4cc5c(cc4s3)OCO5)nc12	6.9	–
Cc1ccc(N(C(=O)c2ccco2)C2C=CS(=O)(=O)C2)cc1 (stereo not drawn)	–	–
O=c1oc2ccccc2c2c1nnn2CCO	–	–
COc1ccc(OC)c(S(=O)(=O)NC(N)=NCCc2ccccc2)c1	·	–
CCCCN(C)Cc1c(C(=O)N2CCc3ccccc3C2)nc2ccc(Cl)cn12	–	-5.6
COc1ccccc1CNC(=O)C1(c2ccc(Cl)cc2)CC1	–	-5.7
CC(=O)Nc1ccc(NC(=O)c2ccc(COc3ccccc3Br)o2)cc1	–	–
N#CCc1cnc2ccccc2n1	·	–
CCCN1CCC(=O)N([C@H](CN=[N+]=[N-])CC(C)C)CC1	·	–
O=Cc1ccc(O)c2ncccc12	7.2	–
O=C(Nc1cccc2cccnc12)c1ccccc1Br	·	–
Cc1ccc(C(=O)N(CCc2ccccc2)Cc2ccccc2)cc1S(=O)(=O)N1CCCCC1	–	-8.1
CC(Sc1nnc(-c2ccc(Cl)cc2Cl)n1Cc1ccccc1)C(=O)Nc1nccs1 (stereo not drawn)	·	–
CC1(C)C2CCC1(CS(=O)(=O)NCc1ccc(Cl)cc1Cl)C(=O)C2 (stereo not drawn)	–	-5.9
CCOc1cc(NC(=S)Nc2ccccc2OC)c(OCC)cc1NC(=O)c1ccccc1C	–	-5.7
CCOc1ccc(N(CC(=O)Nc2ccc(C)c(Cl)c2)S(C)(=O)=O)cc1	·	–
SMILES	KCNQ2 enhance	KCNQ2 block
Cc1ccc(S(=O)(=O)N2CCC(=O)N(C(COCc3cccc(C)c3)Cc3ccccc3)CC2)cc1 (stereo not drawn)	–	-6.5
CCc1ccc(NC(=S)N2CCN(S(=O)(=O)c3ccccc3)CC2)cc1	–	–
CCCC(=O)Nc1ccc(N2CCN(C(=O)c3cccs3)CC2)cc1	–	–
Cc1cc(F)ccc1NC(=O)CCCN(C)S(=O)(=O)c1ccc(F)cc1	–	–
COc1ccccc1N1CCN(/N=C/c2ccc([N+](=O)[O-])cc2)CC1	·	–
CCOC(=O)C1CCCN(c2c(C(=O)c3ccccc3)cnc3ccccc23)C1 (stereo not drawn)	·	–
COc1ccccc1CCNC(=O)CSc1nnc2ccc(-c3ccncc3)nn12	·	–
O=C(Nc1ccc2c(c1)N(S(=O)(=O)c1cccs1)CCC2)c1c(F)cccc1Cl	–	-6.4
COc1ccc(NC(=O)CN(C)C(=O)CNC(=O)c2ccc3c(c2)OCO3)cc1	–	–
COc1cc2[nH]c(=O)n(CCCCCC(=O)N3CCN(c4ccccc4)CC3)c(=O)c2cc1OC	–	-8.3
CCC1/C(=N\O)CC(c2ccco2)NC1c1ccco1 (stereo not drawn)	·	–
Cn1c(N)c(C(=O)COC(=O)CSc2cccc3cccc(Cl)c23)c(=O)n(C)c1=O	–	–
C1=CC(c2cc3ccccc3o2)OC(CCc2ccccc2)C1 (stereo not drawn)	·	–
Cc1ccccc1OCc1nc2ccccc2c(=O)n1/N=C/c1cccc([N+](=O)[O-])c1	–	-6.19
Cc1cccc(NCc2nc3ccccc3n2C)c1	–	–
Cc1cc(C(=O)NCC(=O)OC(C(=O)Nc2cc(C(F)(F)F)ccc2Cl)c2ccccc2)ccc1[N+](=O)[O-] (stereo not drawn)	–	-5.8
C[C@H]1CN=C(Nc2ccccc2)N1CC1CCCCCC1	–	–
CCC1(C)Cc2ccccc2-c2nc(NN)[nH]c(=O)c21 (stereo not drawn)	·	–
CC(C)c1ccc(-c2cc(C(=O)N3CCOCC3)c3cc(Br)ccc3n2)cc1	–	-6
CC(C)(C)NC(=O)NC(=O)CN1CCN(c2cccc(Cl)c2)CC1	·	–
Cc1nc2ccc([N+](=O)[O-])cc2[nH]1	–	–
CCOC(=O)C(Cc1ccccc1)C(=O)Nc1cccc2ccccc12 (stereo not drawn)	–	-5.8
CCOc1ccc(N(C(C)C(=O)N2CCCC2)S(C)(=O)=O)cc1 (stereo not drawn)	·	–
